Measured values from ChEMBL document CHEMBL4513216, “Probing the Open Global Health Chemical Diversity Library for Multistage-Active Starting Points for Next-Generation Antimalarials” (ACS Infect Dis, 2020).
Screen size: about 68,000 compounds; about 2,700 (4%) showed an effect of 50% or more. Shown is part of a subset that was picked to be rich in strong results.

These compounds were tested on Plasmodium berghei (assay: Screen against P. berghei liver stage (PbLuc), transformed with Luciferase, at 2uM). Settings: tested at 2 uM.
Format: functional, HepG2

| Compound | INHIBITION |
| --- | --- |
| CC(C)(C)c1nnc(CN2CCOC(Cn3cccn3)C2)o1 (stereo not drawn) | 11.18% |
| Cc1ccc2c(c1)C(=O)NCC1(CCN(C(=O)c3ccccn3)CC1)O2 | 38.12% |
| CN(CC1Cc2ccccc2CN1C)C(=O)CSc1ccccn1 (stereo not drawn) | 35.54% |
| COC(=O)c1ccc(C(=O)NCc2ccco2)nc1 | -44.93% |
| Cc1nn(C)c(N(C)C)c1CNCc1cccc(Cn2cncn2)c1 | -42.39% |
| CC(CNC(=O)N1CCS(=O)(=O)CC1)Cc1cccs1 (stereo not drawn) | 8.03% |
| Cc1ccc(CN2CCC3(CC2)CCN(Cc2ccoc2)CC3)cc1 | 14.93% |
| CCC(CO)NCc1ccc(-c2ccc(Cl)cc2)o1 (stereo not drawn) | 2.25% |
| c1cnc(N2CCCC3(CCN(CC4CCC4)C3)C2)nc1 (stereo not drawn) | -20.98% |
| O=C(c1ccc2c(c1)OCO2)N1CCC[C@]2(C[C@H](OCC3CC3)CO2)C1 | 10.43% |
| CCc1cnc(CN(C(C)=O)C2CCN(CCS(C)(=O)=O)C2)o1 (stereo not drawn) | -9.62% |
| CCN(CC)S(=O)(=O)N1CC[C@H](c2ccccc2)[C@H]2NCCCC[C@H]21 | 39.99% |
| N#CCCNC(=O)CSc1cc(F)ccc1F | 51.83% |
| CCC(C)C(=O)Nc1ccc(CCN2CCOCC2)cc1 (stereo not drawn) | 31.65% |
| CCc1cc(NC(=O)C(c2cccc(F)c2)N2CCOCC2)[nH]n1 (stereo not drawn) | 35.36% |
| Cc1ccc(-c2nc(CN3CCN(S(=O)(=O)N(C)C)CC3)cs2)o1 | 53.12% |
| CN(Cc1cccnc1)C[C@@H]1OC[C@H]2CN(C(=O)C3CC3)CC[C@H]21 | 20.21% |
| NC1CCC(Nc2nccc(CCC(F)(F)F)n2)CC1 (stereo not drawn) | 2.17% |
| Cc1cccc(CN2CCC3(CCC(C(=O)N(C)C)O3)CC2)n1 (stereo not drawn) | 58.4% |
| CN1CC2(CNCCN(C(=O)Nc3ccccc3)C2)CC1=O (stereo not drawn) | 56.21% |
| Cc1ccc(CN2CCC3(CC2)CC(c2cccnc2)C(=O)N3C)o1 (stereo not drawn) | 8.6% |
| N#CCCNC(=O)CSc1ccc(F)cc1F | 21.22% |
| Cc1nc(CN(C)C2CCN(CC3CCC3)C2)no1 (stereo not drawn) | 15.28% |
| COc1ccc(CN2CCO[C@H]3[C@H](OCc4ccncc4)CC[C@@H]32)cc1 | -3.18% |
| CC(=O)NCCN1CCC(c2cccs2)CC1 | 26.64% |
| COc1cccc(CNCC2CCN(CC(C)O)CC2)c1OC (stereo not drawn) | 61.96% |
| COc1ncccc1CNCc1c(C(C)C)nn(C)c1N(C)C | 43.28% |
| CC(c1ccco1)N(C(=O)c1cc2c([nH]c1=O)CCCC2=O)C1CC1 (stereo not drawn) | -8.3% |
